Screen size: about 310,000 compounds; about 14,000 (4.5%) showed an effect of 50% or more. The effect is printed as a negative number. The sample holds strong results, similar compounds and a random draw of the others, so the mix is not that of the screen.
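Further: peak tail current of the secondary pulse compared with the same well before compound.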

human ether-à-go-go-related gene (hERG) potassium channel, sequence (Q12809 whole entry, looked up): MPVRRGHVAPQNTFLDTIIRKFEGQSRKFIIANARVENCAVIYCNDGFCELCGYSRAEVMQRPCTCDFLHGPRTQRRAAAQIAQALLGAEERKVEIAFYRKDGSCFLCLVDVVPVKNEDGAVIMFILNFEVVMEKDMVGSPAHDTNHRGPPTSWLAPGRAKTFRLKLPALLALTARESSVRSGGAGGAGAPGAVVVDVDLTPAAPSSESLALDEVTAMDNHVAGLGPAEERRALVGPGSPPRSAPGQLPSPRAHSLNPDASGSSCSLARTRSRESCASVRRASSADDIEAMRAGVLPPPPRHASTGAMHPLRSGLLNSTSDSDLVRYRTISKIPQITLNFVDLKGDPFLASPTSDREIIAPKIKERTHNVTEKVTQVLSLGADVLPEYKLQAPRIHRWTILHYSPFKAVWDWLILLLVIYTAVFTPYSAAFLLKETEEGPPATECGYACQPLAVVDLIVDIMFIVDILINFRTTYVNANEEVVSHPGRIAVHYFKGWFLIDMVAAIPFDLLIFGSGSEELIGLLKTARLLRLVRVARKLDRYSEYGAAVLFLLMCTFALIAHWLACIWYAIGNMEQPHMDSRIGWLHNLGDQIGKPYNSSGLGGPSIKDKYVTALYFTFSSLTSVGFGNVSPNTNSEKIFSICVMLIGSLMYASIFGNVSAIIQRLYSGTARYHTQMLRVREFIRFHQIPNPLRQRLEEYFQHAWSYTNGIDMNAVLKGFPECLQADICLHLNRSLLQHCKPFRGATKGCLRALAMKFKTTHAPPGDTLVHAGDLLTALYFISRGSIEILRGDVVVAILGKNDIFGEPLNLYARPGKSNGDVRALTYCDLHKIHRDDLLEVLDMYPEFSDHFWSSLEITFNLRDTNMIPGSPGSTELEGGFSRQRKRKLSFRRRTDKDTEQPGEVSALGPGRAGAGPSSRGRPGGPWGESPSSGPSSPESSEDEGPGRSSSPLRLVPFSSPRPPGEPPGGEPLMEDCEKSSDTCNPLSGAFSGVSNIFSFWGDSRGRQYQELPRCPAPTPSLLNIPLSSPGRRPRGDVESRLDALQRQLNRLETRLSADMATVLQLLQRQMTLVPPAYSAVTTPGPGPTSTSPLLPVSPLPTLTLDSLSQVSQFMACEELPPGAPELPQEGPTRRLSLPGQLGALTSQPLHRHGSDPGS

This experiment concerns the target human ether-à-go-go-related gene (hERG) potassium channel (human, UniProt Q12809). The experiment in a line: primary screen, population patch clamp on CHO cells stably expressing hERG; higher = less effect of the substance.
For the compound `CCNc1nc(NCC)nc(N/N=C/c2ccc(OC)cc2)n1`, the “hERG current change (%, negative = inhibition) at 10uM” value turned out to be 6.24%.
As for `COc1ccc(CCNC(=S)Nc2cccc3ccccc23)cc1`, the “hERG current change (%, negative = inhibition) at 10uM” value was -4.42%.
As for `Cc1ccc(CN2CCN(CC(=O)N/N=C/c3ccc(C)o3)CC2)cc1`, the “hERG current change (%, negative = inhibition) at 10uM” value is recorded as -64.2%.
Then `Cc1nc2sccn2c1-c1csc(NCc2ccccc2)n1`, with 6.86%; and `COCCn1c(SC(C)C(=O)NCC2CCCO2)nc2sc3c(c2c1=O)CCC3` (stereo not shown), with -8.18%.
Take `COCCCn1c(=O)c2sccc2n2c(CCCC(=O)N(C)Cc3ccco3)nnc12`: the “hERG current change (%, negative = inhibition) at 10uM” value was found to be -22.8%.
Then `O=C(NCCc1ccc(Cl)cc1)C1CCN(S(=O)(=O)N2CCCCC2)CC1`, with -5.98%.
For the compound `N=c1c2c(-c3ccccc3)c(-c3ccccc3)oc2ncn1Cc1ccco1`, the “hERG current change (%, negative = inhibition) at 10uM” value is 0.861%.
Then `COc1cc(-c2cc(C(=O)Nc3ccc(S(=O)(=O)Nc4ncccn4)cc3)c3ccccc3n2)cc(OC)c1OC`, with -7.01%.
Then `O=C(CSc1nnc2scc(-c3ccccc3)n12)N1CCN(Cc2ccccc2)CC1`, with -41.8%; and `CCN(CC)S(=O)(=O)c1cccc(C(=O)Nc2nc3cc4c(cc3s2)OCCO4)c1`, with 0.652%; and `NC(=O)NC(CC(=O)N1CCc2ccccc2C1)c1ccc(Cl)cc1` (stereo not shown), with 2.09%.
In the case of `CC(CNC(=O)CCc1nnc2ccc(N3CCC4(CC3)OCCO4)nn12)c1ccccc1` (stereo not shown) it was -0.296%; in that of `Cc1nnc(N/N=C/C2CC=CCC2)[nH]c1=O` (stereo not shown), 7.06%.
Consider `Cc1ccc2c(c1)C1CN(C)CCC1N2C(=O)c1cccnc1Cl.Cl` (stereo not shown), for which the “hERG current change (%, negative = inhibition) at 10uM” value is 1.59%.
In the case of `Cn1c(SCC(=O)NC(=O)c2cccc([N+](=O)[O-])c2)nnc1-c1ccc(F)cc1` it was -23.3%; in that of `O=C(Nc1cccc(S(=O)(=O)N2CCOCC2)c1)c1ccc2c(=O)n3c(nc2c1)CCCCC3`, -73.3%; in that of `O=C(Cn1cnc2scc(-c3cccc([N+](=O)[O-])c3)c2c1=O)NCc1ccco1`, -54%.
With `COc1ccccc1CN(C(=O)CNC(=O)c1ccco1)C(C(=O)NCC1CCCO1)c1ccccc1` (stereo not shown), the “hERG current change (%, negative = inhibition) at 10uM” value is 10%.
Then `CCC1CCCCN1CCCNC(=O)c1ccc(CS(=O)(=O)c2ccc(Br)cc2)o1` (stereo not shown), with -56.7%; and `CC(C)Nc1ccc(-n2nc3ccccc3[n+]2[O-])cc1`, with 6.09%; and `COc1cccc(Nc2cc(N3CCOCC3)c3nonc3c2[N+](=O)[O-])c1`, with -8.87%.
Then `COc1ccc(-c2csc(N(CCCN(C)C)C(=O)c3cccs3)n2)cc1.Cl`, with -73.9%.
On to `Cl.OC(COc1ccc2c(c1)OCO2)CN1CCCC1` (stereo not shown), for which the “hERG current change (%, negative = inhibition) at 10uM” value came to 5.48%.
Then `COC(=O)C1=C(C(=O)OC)[C@@H]2N(Cc3ccccc3)c3ccccc3[C@@]23C[C@@H](CO)N(C(=O)NC2CCCC2)C3=N1`, with -9.18%; and `O=C(O)CC1NC(=O)N(c2ccc(Cl)cc2)C1=O` (stereo not shown), with 19.5%.
For `Cl.O=C1CC[C@@]2(O)[C@H]3Cc4ccc(O)c5c4[C@@]2(CCN3CC2CC2)[C@H]1O5`, the “hERG current change (%, negative = inhibition) at 10uM” value turned out to be 0.91%.
Then `Cc1ccc(S(=O)(=O)Nc2cc(C(=O)N3CCC4(CC3)OCCO4)ccc2N2CCCCC2)cc1`, with -51.3%.
In the case of `CCCCn1c(SC(C)C(=O)c2ccc(OC)cc2)nc2cc(S(N)(=O)=O)ccc21` (stereo not shown) it was -18.1%.
Take `CC1CCCC(C)N1C(=O)COC(=O)C1CCN(S(=O)(=O)c2c(Cl)cccc2Cl)CC1` (stereo not shown): the “hERG current change (%, negative = inhibition) at 10uM” value is -30.1%.
Then `COc1cc(C(=O)NCC(=O)NC(C)c2ccc(-n3ccnc3)cc2)cc(OC)c1OC` (stereo not shown), with -3.06%; and `O=C(CCn1nc(-c2ccc(Cl)cc2)ccc1=O)N1CCN(c2ccccc2)CC1`, with -45.9%; and `O=C(CN1CCN(C(=O)N2CCOCC2)CC1)Nc1ccc(Br)cc1`, with -72.5%.
With `CCOP(=O)(OCC)C(NS(=O)(=O)c1ccccc1)C(Cl)(Cl)Cl` (stereo not shown), the “hERG current change (%, negative = inhibition) at 10uM” value is 11.9%.
As to `CCN1CCC(N2CCN(c3ccccc3OC)CC2)CC1`, the “hERG current change (%, negative = inhibition) at 10uM” value is reported as 11.7%.
`O=C(COC(=O)c1cccnc1Nc1ccccc1F)NC1CC1`: the “hERG current change (%, negative = inhibition) at 10uM” value was determined as -0.164%.
Take `Cc1cccc(C2Nc3ccccc3C(=O)N2c2ccccc2)n1` (stereo not shown): the “hERG current change (%, negative = inhibition) at 10uM” value is 4.41%.
In the case of `CCc1nc(CN2CCN(c3ccc(C(F)(F)F)cn3)CC2)c(C)[nH]1` it was -55.6%; in that of `Cc1ccc(CNC(=O)c2ccc(Cn3nc(C)cc3C)o2)cc1`, -19.1%.
In the case of `O=C(N/N=C/c1cccs1)C1CC(=O)N(c2ccccc2)C1` (stereo not shown) it was -8.24%; in that of `CC1CCN(C(=O)CC(NC(=O)c2ccccc2Cl)c2ccccc2)CC1` (stereo not shown), -15.7%; in that of `O=C(COc1ccc(F)cc1)N(Cc1ccc(Cl)cc1)C1CCS(=O)(=O)C1` (stereo not shown), -38.7%.
In the case of `COc1ccccc1NC(=O)CSc1ncn(-c2ccccc2)n1` it was -41.1%; in that of `Cn1c(CO)c(-c2ccccc2)c2cc([N+](=O)[O-])ccc21`, 10.2%; in that of `Br.CCS(=O)CCSC(=N)N` (stereo not shown), 19.2%.
Regarding `COc1cc(CCC(=O)N2CCN(c3ncccn3)CC2)cc(OC)c1OC`, the “hERG current change (%, negative = inhibition) at 10uM” value was 11.8%.
Then `CCN(CC)S(=O)(=O)c1ccc(N2CCOCC2)c(NC(=O)Cc2ccccc2)c1`, with -36.2%; and `CCOC(=O)[C@@H]1[C@H]2COc3cc(OC)ccc3[C@@H]2N2C(=O)N(c3cccc(C)c3)C(=O)[C@@]12C`, with -5.14%.
Then `O=C(/C=C/c1ccc(S(=O)(=O)N2CCOCC2)cc1)N1CCN(c2ccc(F)cc2)CC1`, with -25.6%; and `CCN1C(=O)C(CC(=O)Nc2ccc(F)cc2)N(CCCN2CCN(c3ccc(F)cc3)CC2)C1=S` (stereo not shown), with -62.2%.
Take `O=c1[nH]nc(-c2ccc(F)cc2)cc1Cc1ccccc1`: the “hERG current change (%, negative = inhibition) at 10uM” value was 3.89%.
Regarding `O=C(O)Cn1c(=O)c2c3c(sc2n(Cc2ccc(F)cc2)c1=O)CCCC3`, the “hERG current change (%, negative = inhibition) at 10uM” value was 17.9%.
In the case of `Cc1ccccc1N(C)C(=O)C1CCCN(c2ncnc3c2nc2n3CCCCC2)C1` (stereo not shown) it was -7.96%; in that of `Cc1ccc(C(=O)NC2CCN(S(=O)(=O)c3ccc(F)cc3)CC2)cc1`, 11.6%.
Turning to `C=CCN1C(=O)NC(=O)/C(=C/c2ccoc2)C1=O`, the “hERG current change (%, negative = inhibition) at 10uM” value is 20.5%.
In the case of `CCOC(=O)c1sc(NC(=O)CSc2nc(C)cc(C(F)(F)F)n2)c(C#N)c1C` it was 4.26%.
Then `CN(C)CCNC(=O)C1CC(=O)N(c2ccc(F)c(Cl)c2)C1` (stereo not shown), with -11.2%; and `Cc1ccc(NC(=O)c2ccc(NCCCN3CCC(C)CC3)c([N+](=O)[O-])c2)cc1F.Cl`, with -8.31%; and `CCC(NC(=O)c1ccc([N+](=O)[O-])cc1[N+](=O)[O-])c1ccccc1` (stereo not shown), with -56%.
Turning to `CCOC(=O)CC1COCCN1C(=O)c1cc(COc2ccc(F)c(F)c2)on1` (stereo not shown), the “hERG current change (%, negative = inhibition) at 10uM” value is recorded as -61.5%.
As for `CC(=O)c1ccc(N2CCN(C(=O)/C=C/c3cccs3)CC2)cc1`, the “hERG current change (%, negative = inhibition) at 10uM” value stood at -25%.

Source of the values: paper PMC4336329 (PLoS ONE, 2015).
